# Data: publication PMC7862700, “An all-to-all approach to the identification of sequence-specific readers for epigenetic DNA modifications on cytosine”
# Experiments:
# Experiment in all cases: DAPPL (digital affinity profiling via proximity ligation, sequencing); 10 mM Tris-HCl pH 7.5, 50 mM NaCl, 1 mM DTT, 4% glycerol, room temperature, 30 min; GST-TFs on glutathione beads, 16-mer random dsDNA library, 0.1% formaldehyde crosslink after washing; high values mean tight binding
# [1] = biological target: T1, FLI1 (Homo sapiens, UniProt Q01543 1-452); details: protein: recombinant; tags: N-terminal GST; dsDNA, one strand shown
# T1 sequence: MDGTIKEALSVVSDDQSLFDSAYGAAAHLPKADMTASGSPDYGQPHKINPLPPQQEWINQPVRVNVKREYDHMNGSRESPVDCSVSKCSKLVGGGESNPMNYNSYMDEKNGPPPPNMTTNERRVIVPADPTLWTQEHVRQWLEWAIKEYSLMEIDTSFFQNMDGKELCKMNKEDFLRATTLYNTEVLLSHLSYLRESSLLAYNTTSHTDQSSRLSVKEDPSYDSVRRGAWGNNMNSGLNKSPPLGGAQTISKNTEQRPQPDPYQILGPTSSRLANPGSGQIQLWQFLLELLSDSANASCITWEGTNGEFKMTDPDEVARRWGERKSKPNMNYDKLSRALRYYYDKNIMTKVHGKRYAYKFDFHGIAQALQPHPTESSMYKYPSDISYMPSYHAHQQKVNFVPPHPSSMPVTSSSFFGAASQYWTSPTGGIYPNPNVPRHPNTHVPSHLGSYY
# How it was run: (§1)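 Each value of binding signal is a hexamer's read frequency for a factor divided by the same hexamer's frequency in the tag-only sample. Barcoded, bead-captured GST fusions of human transcription factors made in yeast were pooled with that sample and incubated with 200 nmole of a random double-stranded 16-mer DNA library in Tris/NaCl/DTT/glycerol buffer at room temperature for 30 min. Washing, 0.1% formaldehyde crosslinking, proximity ligation, PCR and Illumina NextSeq500 sequencing followed.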
# [2] = biological target: T2, ELK1 (Homo sapiens, UniProt P19419 1-428); details: protein: recombinant; tags: N-terminal GST; dsDNA, one strand shown
# T2 sequence: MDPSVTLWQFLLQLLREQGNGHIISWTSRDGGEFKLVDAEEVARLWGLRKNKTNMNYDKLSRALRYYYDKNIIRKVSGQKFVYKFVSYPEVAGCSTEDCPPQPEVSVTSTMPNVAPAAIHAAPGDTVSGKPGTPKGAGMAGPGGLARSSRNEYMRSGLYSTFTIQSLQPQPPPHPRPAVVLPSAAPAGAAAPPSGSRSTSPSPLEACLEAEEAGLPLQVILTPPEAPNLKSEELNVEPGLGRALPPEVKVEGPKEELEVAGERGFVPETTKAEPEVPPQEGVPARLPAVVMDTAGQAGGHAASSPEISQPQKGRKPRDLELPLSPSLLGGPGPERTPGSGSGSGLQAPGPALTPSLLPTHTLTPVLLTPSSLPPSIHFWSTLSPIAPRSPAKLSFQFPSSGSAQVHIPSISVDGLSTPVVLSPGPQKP
# How it was run: as §1
# [3] = biological target: T3, GABPA (Homo sapiens, UniProt Q06546 1-454); details: protein: recombinant; tags: N-terminal GST; dsDNA, one strand shown
# T3 sequence: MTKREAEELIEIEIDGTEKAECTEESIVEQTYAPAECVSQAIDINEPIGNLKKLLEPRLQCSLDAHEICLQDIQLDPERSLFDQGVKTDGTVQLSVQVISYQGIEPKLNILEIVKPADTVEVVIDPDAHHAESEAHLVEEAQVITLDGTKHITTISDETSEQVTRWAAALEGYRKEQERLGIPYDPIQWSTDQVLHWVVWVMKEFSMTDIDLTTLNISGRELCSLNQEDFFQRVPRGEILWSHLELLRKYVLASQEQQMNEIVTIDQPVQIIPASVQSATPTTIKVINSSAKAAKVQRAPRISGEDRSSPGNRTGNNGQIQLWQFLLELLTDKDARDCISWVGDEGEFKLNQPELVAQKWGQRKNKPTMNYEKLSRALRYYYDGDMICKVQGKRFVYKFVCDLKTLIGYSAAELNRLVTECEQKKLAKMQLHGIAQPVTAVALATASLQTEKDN
# How it was run: as §1
# [4] = biological target: T4, ERG (Homo sapiens, UniProt P11308 1-479); details: protein: recombinant; tags: N-terminal GST; dsDNA, one strand shown
# T4 sequence: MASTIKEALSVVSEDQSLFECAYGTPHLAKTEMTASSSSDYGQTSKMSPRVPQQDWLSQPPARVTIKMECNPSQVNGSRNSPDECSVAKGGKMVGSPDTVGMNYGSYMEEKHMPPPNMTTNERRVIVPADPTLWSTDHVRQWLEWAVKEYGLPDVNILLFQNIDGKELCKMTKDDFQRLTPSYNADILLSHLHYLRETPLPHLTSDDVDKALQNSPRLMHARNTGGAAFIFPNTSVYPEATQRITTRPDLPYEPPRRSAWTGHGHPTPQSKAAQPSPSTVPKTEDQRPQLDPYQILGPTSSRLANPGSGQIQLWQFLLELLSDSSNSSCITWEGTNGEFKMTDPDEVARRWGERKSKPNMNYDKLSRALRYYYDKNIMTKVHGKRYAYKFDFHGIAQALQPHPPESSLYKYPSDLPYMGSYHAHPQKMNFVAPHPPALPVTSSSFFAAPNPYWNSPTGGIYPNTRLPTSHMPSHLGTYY
# How it was run: as §1
# [5] = biological target: ELF1 (Homo sapiens, UniProt P32519 1-619); details: protein: recombinant; tags: N-terminal GST; dsDNA, one strand shown
# Sequence of ELF1 (P32519 whole entry): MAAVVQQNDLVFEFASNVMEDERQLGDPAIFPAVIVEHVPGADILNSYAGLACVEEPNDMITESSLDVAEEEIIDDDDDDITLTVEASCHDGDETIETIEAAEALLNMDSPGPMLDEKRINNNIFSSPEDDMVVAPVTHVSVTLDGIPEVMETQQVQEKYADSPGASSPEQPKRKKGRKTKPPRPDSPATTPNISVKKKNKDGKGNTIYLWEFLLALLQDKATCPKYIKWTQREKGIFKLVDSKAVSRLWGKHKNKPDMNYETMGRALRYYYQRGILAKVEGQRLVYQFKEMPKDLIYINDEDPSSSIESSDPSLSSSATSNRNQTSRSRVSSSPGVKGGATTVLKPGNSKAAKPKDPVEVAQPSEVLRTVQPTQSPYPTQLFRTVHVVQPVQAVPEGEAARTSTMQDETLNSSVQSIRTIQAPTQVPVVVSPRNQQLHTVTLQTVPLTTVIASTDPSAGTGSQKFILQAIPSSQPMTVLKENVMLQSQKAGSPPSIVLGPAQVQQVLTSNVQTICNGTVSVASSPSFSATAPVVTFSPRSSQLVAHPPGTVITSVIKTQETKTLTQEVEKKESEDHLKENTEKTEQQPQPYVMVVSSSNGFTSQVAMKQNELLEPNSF
# How it was run: as §1
# [6] = biological target: T5, EHF (Homo sapiens, UniProt Q9NZC4 1-300); details: protein: recombinant; tags: N-terminal GST; dsDNA, one strand shown
# T5 sequence: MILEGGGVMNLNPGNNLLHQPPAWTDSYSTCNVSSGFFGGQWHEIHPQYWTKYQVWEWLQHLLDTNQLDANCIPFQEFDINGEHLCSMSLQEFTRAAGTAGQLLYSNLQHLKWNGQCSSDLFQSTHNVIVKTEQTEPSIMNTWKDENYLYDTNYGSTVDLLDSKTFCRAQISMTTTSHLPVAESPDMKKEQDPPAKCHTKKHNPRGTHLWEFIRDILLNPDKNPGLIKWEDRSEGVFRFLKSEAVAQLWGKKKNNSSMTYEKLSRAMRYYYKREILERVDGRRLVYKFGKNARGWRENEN
# How it was run: as §1
# [7] = biological target: SPI1 (Homo sapiens, UniProt P17947 1-270); details: protein: recombinant; tags: N-terminal GST; dsDNA, one strand shown
# How it was run: as §1
# [8] = biological target: SPIB (Homo sapiens, UniProt Q01892 1-262); details: protein: recombinant; tags: N-terminal GST; dsDNA, one strand shown
# Sequence of SPIB (Q01892 whole entry): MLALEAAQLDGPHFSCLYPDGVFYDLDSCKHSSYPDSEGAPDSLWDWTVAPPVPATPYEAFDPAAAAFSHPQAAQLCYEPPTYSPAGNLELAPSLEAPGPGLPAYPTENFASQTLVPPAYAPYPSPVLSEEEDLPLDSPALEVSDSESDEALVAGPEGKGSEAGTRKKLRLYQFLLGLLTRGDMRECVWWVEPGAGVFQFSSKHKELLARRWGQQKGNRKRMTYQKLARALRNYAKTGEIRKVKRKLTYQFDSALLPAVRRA
# How it was run: as §1
# [9] = biological target: T6, ELK3 (Homo sapiens, UniProt P41970 1-407); details: protein: recombinant; tags: N-terminal GST; dsDNA, one strand shown
# T6 sequence: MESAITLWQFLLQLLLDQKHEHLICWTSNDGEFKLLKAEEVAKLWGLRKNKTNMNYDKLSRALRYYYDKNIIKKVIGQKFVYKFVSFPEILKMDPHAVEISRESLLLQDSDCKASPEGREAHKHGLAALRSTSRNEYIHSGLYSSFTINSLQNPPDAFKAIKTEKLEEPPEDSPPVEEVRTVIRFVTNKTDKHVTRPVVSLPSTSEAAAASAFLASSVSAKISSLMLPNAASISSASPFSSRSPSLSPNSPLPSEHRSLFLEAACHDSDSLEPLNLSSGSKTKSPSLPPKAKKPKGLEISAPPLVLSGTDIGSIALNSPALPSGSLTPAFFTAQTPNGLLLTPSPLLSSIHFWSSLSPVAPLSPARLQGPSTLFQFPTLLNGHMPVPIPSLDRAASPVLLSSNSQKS
# How it was run: as §1
# [10] = biological target: T7, FEV (Homo sapiens, UniProt Q99581 1-238); details: protein: recombinant; tags: N-terminal GST; dsDNA, one strand shown
# T7 sequence: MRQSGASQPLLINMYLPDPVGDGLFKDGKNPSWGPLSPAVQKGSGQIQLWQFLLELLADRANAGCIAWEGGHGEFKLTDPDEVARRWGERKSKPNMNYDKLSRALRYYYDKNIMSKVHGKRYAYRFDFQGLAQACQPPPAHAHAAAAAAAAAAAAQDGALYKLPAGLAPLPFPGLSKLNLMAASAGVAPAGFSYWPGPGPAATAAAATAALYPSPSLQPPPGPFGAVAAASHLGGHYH
# How it was run: as §1
# [11] = biological target: ETV5 (Homo sapiens, UniProt P41161 1-510); details: protein: recombinant; tags: N-terminal GST; dsDNA, one strand shown
# Sequence of ETV5 (P41161 whole entry): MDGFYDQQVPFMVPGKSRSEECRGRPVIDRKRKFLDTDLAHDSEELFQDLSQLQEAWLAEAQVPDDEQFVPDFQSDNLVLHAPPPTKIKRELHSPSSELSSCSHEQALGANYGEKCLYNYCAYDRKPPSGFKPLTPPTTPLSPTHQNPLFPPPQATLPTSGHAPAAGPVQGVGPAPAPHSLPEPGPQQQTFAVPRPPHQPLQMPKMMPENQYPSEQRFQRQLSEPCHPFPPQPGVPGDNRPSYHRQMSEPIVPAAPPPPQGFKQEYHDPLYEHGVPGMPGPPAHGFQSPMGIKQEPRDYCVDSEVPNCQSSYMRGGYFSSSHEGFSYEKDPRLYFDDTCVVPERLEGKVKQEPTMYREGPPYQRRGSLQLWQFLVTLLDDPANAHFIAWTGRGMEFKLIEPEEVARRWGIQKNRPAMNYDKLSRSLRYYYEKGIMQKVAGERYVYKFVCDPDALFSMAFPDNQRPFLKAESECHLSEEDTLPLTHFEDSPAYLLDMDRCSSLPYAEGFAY
# How it was run: as §1
# [12] = biological target: HSF1 (Homo sapiens, UniProt Q00613 1-529); details: protein: recombinant; tags: N-terminal GST; chain copies: 3; dsDNA, one strand shown
# Sequence of HSF1 (Q00613 whole entry): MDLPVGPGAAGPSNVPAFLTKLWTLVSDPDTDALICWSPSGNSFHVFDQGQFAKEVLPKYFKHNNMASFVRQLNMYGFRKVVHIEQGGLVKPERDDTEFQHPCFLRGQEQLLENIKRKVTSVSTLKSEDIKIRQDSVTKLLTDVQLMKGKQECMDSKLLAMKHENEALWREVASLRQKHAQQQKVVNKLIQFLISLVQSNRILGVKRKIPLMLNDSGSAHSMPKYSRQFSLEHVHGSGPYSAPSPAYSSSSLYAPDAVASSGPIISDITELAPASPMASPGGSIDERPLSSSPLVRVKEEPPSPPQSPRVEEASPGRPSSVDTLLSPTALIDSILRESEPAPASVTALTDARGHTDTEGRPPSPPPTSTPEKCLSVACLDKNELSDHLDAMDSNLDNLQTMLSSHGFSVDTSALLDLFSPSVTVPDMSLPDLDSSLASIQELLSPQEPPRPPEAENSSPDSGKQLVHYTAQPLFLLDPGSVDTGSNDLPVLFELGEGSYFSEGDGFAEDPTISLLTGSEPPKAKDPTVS
# How it was run: as §1
# [13] = biological target: T8, SPIC (Homo sapiens, UniProt Q8N5J4 1-248); details: protein: recombinant; tags: N-terminal GST; dsDNA, one strand shown
# T8 sequence: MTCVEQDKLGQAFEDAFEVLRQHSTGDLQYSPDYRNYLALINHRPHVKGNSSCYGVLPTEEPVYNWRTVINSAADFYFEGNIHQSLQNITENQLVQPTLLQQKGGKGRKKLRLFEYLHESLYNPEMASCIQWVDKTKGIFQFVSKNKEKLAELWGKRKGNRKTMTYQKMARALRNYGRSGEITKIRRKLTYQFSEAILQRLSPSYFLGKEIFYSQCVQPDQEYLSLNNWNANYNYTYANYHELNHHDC
# How it was run: as §1
# [14] = biological target: ELF4 (Homo sapiens, UniProt Q99607 1-663); details: protein: recombinant; tags: N-terminal GST; dsDNA, one strand shown
# Sequence of ELF4 (Q99607 whole entry): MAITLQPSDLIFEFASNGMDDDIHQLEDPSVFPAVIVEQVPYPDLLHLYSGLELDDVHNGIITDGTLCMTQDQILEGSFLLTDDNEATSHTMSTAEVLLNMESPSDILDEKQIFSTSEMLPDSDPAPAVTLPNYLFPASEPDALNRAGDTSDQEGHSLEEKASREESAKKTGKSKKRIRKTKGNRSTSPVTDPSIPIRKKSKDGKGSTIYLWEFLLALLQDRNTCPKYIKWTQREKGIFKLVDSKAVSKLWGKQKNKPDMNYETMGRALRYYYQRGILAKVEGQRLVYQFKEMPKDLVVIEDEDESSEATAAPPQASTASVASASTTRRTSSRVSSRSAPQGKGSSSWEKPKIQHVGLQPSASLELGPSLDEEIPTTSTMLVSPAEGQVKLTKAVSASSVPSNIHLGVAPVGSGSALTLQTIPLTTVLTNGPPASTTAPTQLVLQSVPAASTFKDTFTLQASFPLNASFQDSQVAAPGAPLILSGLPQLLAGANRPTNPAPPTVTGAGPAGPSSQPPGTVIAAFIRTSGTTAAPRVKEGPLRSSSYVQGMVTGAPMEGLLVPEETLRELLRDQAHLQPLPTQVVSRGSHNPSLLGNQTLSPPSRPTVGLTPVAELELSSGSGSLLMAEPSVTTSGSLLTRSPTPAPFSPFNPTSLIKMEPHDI
# How it was run: as §1
# [15] = biological target: T9, ELK4 (Homo sapiens, UniProt P28324-2 1-405); details: protein: recombinant; tags: N-terminal GST; dsDNA, one strand shown
# T9 sequence: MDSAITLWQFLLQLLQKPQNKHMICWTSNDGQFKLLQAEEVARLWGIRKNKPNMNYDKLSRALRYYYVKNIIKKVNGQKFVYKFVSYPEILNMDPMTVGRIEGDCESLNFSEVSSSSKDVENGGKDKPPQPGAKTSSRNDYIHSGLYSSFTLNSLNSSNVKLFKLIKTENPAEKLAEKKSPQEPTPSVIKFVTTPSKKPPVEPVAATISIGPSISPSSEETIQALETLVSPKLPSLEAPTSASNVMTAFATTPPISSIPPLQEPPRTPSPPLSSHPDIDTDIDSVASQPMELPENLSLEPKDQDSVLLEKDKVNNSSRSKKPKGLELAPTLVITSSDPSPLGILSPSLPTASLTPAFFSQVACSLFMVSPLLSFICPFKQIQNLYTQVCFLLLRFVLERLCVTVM
# How it was run: as §1
# [16] = biological target: T10, ETV2 (Homo sapiens, UniProt O00321 1-342); details: protein: recombinant; tags: N-terminal GST; dsDNA, one strand shown
# T10 sequence: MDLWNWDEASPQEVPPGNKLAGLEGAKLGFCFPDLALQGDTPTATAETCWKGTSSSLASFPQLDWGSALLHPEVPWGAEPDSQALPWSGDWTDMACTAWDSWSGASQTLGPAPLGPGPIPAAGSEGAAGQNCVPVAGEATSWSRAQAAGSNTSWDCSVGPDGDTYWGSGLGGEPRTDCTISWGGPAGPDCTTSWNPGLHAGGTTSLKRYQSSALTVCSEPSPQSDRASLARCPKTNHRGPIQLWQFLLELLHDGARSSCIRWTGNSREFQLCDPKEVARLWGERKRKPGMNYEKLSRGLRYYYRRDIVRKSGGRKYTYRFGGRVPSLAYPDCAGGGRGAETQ
# How it was run: as §1
# [17] = biological target: T11, ELF3 (Homo sapiens, UniProt P78545 1-371); details: protein: recombinant; tags: N-terminal GST; dsDNA, one strand shown
# T11 sequence: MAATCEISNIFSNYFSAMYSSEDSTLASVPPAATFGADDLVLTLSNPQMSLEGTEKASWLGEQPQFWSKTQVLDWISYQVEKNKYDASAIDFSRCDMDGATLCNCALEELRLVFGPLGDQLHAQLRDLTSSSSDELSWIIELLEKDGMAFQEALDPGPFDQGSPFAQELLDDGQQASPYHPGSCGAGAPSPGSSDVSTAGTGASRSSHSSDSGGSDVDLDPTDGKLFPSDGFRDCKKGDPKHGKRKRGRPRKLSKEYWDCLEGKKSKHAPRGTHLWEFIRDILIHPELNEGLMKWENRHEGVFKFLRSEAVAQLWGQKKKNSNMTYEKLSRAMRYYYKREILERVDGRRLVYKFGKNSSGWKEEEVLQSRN
# How it was run: as §1
# [18] = biological target: CRX (Homo sapiens, UniProt O43186 1-299); details: protein: recombinant; tags: N-terminal GST; dsDNA, one strand shown
# Sequence of CRX (O43186 whole entry): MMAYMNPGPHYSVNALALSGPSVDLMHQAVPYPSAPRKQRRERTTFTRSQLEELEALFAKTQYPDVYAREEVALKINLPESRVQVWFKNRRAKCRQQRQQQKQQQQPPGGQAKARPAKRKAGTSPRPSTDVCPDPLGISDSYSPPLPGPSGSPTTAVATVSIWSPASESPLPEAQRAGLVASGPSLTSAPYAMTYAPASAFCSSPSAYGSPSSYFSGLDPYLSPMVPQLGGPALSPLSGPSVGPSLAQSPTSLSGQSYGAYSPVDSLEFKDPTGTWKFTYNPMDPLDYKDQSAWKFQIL
# How it was run: as §1
# [19] = biological target: ETV1 (Homo sapiens, UniProt P50549 1-477); details: protein: recombinant; tags: N-terminal GST; dsDNA, one strand shown
# Sequence of ETV1 (P50549 whole entry): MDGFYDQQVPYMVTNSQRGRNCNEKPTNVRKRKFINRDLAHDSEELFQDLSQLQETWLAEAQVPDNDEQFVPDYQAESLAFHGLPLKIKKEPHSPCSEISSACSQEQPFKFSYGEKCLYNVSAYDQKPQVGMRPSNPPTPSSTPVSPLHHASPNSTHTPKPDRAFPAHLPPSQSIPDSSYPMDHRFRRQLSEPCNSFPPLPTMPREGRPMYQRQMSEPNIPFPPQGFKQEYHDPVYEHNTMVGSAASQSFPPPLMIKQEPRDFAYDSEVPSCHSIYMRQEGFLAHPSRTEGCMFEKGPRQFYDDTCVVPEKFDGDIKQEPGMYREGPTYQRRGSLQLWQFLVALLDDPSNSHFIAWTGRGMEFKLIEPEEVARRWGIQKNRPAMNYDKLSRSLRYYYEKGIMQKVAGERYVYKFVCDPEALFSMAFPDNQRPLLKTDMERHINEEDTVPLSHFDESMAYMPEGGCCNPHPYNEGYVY
# How it was run: as §1
sequence,measurement,setting,value
ATTATA,binding signal,[1],"1.24 fold enrichment (6-mer frequency, TF over GST control)"
same,binding signal,[2],"1.32 fold enrichment (6-mer frequency, TF over GST control)"
same,binding signal,[3],"1.21 fold enrichment (6-mer frequency, TF over GST control)"
same,binding signal,[4],"1.25 fold enrichment (6-mer frequency, TF over GST control)"
same,binding signal,[5],"1.31 fold enrichment (6-mer frequency, TF over GST control)"
same,binding signal,[6],"1.29 fold enrichment (6-mer frequency, TF over GST control)"
same,binding signal,[7],"1.2 fold enrichment (6-mer frequency, TF over GST control)"
same,binding signal,[8],"1.37 fold enrichment (6-mer frequency, TF over GST control)"
same,binding signal,[9],"1.28 fold enrichment (6-mer frequency, TF over GST control)"
same,binding signal,[10],"1.32 fold enrichment (6-mer frequency, TF over GST control)"
same,binding signal,[11],"1.29 fold enrichment (6-mer frequency, TF over GST control)"
same,binding signal,[12],"2.05 fold enrichment (6-mer frequency, TF over GST control)"
same,binding signal,[13],"1.36 fold enrichment (6-mer frequency, TF over GST control)"
same,binding signal,[14],"1.24 fold enrichment (6-mer frequency, TF over GST control)"
same,binding signal,[15],"1.29 fold enrichment (6-mer frequency, TF over GST control)"
same,binding signal,[16],"1.42 fold enrichment (6-mer frequency, TF over GST control)"
same,binding signal,[17],"1.39 fold enrichment (6-mer frequency, TF over GST control)"
same,binding signal,[18],"3.2 fold enrichment (6-mer frequency, TF over GST control)"
same,binding signal,[19],"1.3 fold enrichment (6-mer frequency, TF over GST control)"
